Tests used:
HCC1937 = test: relative cell viability, compound + erastin, vs DMSO (fraction of DMSO control); higher = less growth inhibition; conditions: 72 h
MDA-MB-231 = test: as above; conditions: 72 h
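Further: viability read by CCK-8 kit in 96-well plates, part of a combination screen pairing lipid-metabolism-targeting compounds with erastin.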

NC(CO)C(=O)O (racemic) [DL-Serine] + CCOc1ccccc1-n1c(C(C)N2CCN(C(=O)COc3ccc(Cl)cc3)CC2)nc2ccccc2c1=O [erastin]
relative cell viability (HCC1937): 0.667 | relative cell viability (MDA-MB-231): 0.62

Nc1ccc(O)c(C(=O)O)c1 [Mesalamine] + CCOc1ccccc1-n1c(C(C)N2CCN(C(=O)COc3ccc(Cl)cc3)CC2)nc2ccccc2c1=O [erastin]
relative cell viability (HCC1937): 0.772 | relative cell viability (MDA-MB-231): 0.585

COc1c(/C=C/C(=O)c2ccc(O)cc2)ccc(O)c1CC=C(C)C + CCOc1ccccc1-n1c(C(C)N2CCN(C(=O)COc3ccc(Cl)cc3)CC2)nc2ccccc2c1=O [erastin]
relative cell viability (HCC1937): 0.58 | relative cell viability (MDA-MB-231): 0.749

CC(C)(Oc1ccc(C2CC2(Cl)Cl)cc1)C(=O)O (centres undefined) [Ciprofibrate] + CCOc1ccccc1-n1c(C(C)N2CCN(C(=O)COc3ccc(Cl)cc3)CC2)nc2ccccc2c1=O [erastin]
relative cell viability (HCC1937): 0.848 | relative cell viability (MDA-MB-231): 0.628

CC(C)(O)[C@@H]1Cc2cc3ccc(=O)oc3cc2O1 [marmesin] + CCOc1ccccc1-n1c(C(C)N2CCN(C(=O)COc3ccc(Cl)cc3)CC2)nc2ccccc2c1=O [erastin]
relative cell viability (HCC1937): 0.645 | relative cell viability (MDA-MB-231): 0.646

C[C@H](CCC(=O)O)[C@H]1CC[C@H]2[C@@H]3C[C@H](O)[C@@H]4C[C@H](O)CC[C@]4(C)[C@H]3CC[C@]12C [Hyodeoxycholic acid] + CCOc1ccccc1-n1c(C(C)N2CCN(C(=O)COc3ccc(Cl)cc3)CC2)nc2ccccc2c1=O [erastin]
relative cell viability (HCC1937): 0.767 | relative cell viability (MDA-MB-231): 0.881

Fc1ccc(-c2c3cccc(C(F)(F)F)c3nn2Cc2ccc(F)cc2Cl)cc1 + CCOc1ccccc1-n1c(C(C)N2CCN(C(=O)COc3ccc(Cl)cc3)CC2)nc2ccccc2c1=O [erastin]
relative cell viability (HCC1937): 0.797 | relative cell viability (MDA-MB-231): 0.509

Source: the supplement of paper PMC9492666
